Activity calls are given as the source filed them.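 How the source made its calls, unless noted: active means inhibition of the reporter signal at or above 50%; inactive means inhibition below 50%.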
Assays:
[1] = inhibitors of TNFa-induced NFkB p65 translocation, primary screen, imaging, HUVEC, MLSMR starter and 10KST1 sets (AID 438;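 active means inhibition above 20% together with a positive visual image hit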;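 further: compound added about 3h40 before a 20 min TNFalpha stimulation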;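 on inhibition: signal is the nuclear over cytoplasmic p65 intensity ratio per well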); details: HUVEC TNFa-induced p65 nuclear translocation; cell count: measured here: nuclei count (cytotoxicity indicator), at 2.08 µM; inhibition: at 2 µM, stronger effect = higher value, 0% TNFa-plus-vehicle, 100% no-TNFa wells
[2] = inhibitors of mutant huntingtin aggregation, primary screen, imaging, exon1htt(103Q)mCFP cells, high-content imaging (AID 483;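 active means visual image review flags a hit and inhibition of aggregation exceeds 20%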;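 further: compound exposure lasted 3 days before fixation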;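 on nuclei count: percent of the per-plate median nuclei count of sample wells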); details: exon1htt(103Q)mCFP cell line, aggregate imaging, at 2 µM; inhibition of aggregation: stronger effect = higher value; nuclei count: measured here: cell count, toxicity
[3] = inhibitors of E-selectin induction by TNFa, primary screen, imaging, HUVEC, immunofluorescence, MLSMR starter and 10KST1 sets (AID 487;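 active means visually confirmed hit in the image check and inhibition above 20%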;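 on inhibition: signal is fraction of cell area covered by stained E-selectin grains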;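 on nuclei count: 100% = median nuclei count of all wells on the same plate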); details: HUVEC TNFalpha-induced E-selectin immunofluorescence imaging, at 2 µM; inhibition: stronger effect = higher value; nuclei count: measured here: cell number, toxicity
[4] = biological target: Voltage-gated potassium channel subunit beta-2 (Rattus norvegicus) (UniProt P62483); assay: KvBeta enzyme negative modulators, primary screen, biochemical, NADPH fluorescence (AID 622;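 active means fluorescence slope higher than the sample average by over 3 SD, cut at about -0.22 in these data, passing the limit was not always enough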;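 further: slope of raw intensity against log time taken from 70 to 1610 s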); details: recombinant KvBeta, 4-cyanobenzaldehyde reduction, at 10 µM, stronger effect = higher value
[5] = biological target: Voltage-gated potassium channel subunit beta-2 (Rattus norvegicus) (UniProt P62483); assay: KvBeta positive modulators, primary screen, biochemical, NADPH fluorescence (AID 623;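 active means NADPH fluorescence slope more negative than the mean of all samples by about 3 SD, 99.7% confidence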;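 further: fluorescence intensity change per second fitted from 20 to 320 s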); details: Recombinant KvBeta, NADPH fluorescence decrease slope, 10 min; at 10 µM; stronger effect = lower value
[6] = biological target: Alpha-2C adrenergic receptor (Homo sapiens) (UniProt P18825); assay: modulators of alpha2C/GIRK thallium flux, primary screen, cell-based, HEK293 alpha2C/GIRK1/2 (AID 624;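 active means fluorescence slope after compound addition differing from the mean of all screened samples at 99.7% confidence, in either direction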;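 further: slope of fluorescence ratio to pre-addition baseline per second over 15 to 24 s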); details: thallium flux BTC fluorescence, at 10 µM, actives lie on both sides
[7] = inhibitors of Sendai virus-induced IRF3 signaling, primary screen, TLR/RLR signaling modifier project, cell-based, Sendai virus stimulus, luciferase, 10K MLSCN set (AID 602276;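 active means inhibition at or above 50% at 10 µM; inactive means inhibition below 50%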;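 further: firefly luciferase from ISG56 promoter only with Renilla not read in this screen; 0% = Sendai virus plus DMSO and 100% = medium plus DMSO without virus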); details: HEK293 RL24 IRF3 luciferase reporter, at 10 µM, stronger effect = higher value
[8] = inhibitors of poly I:C-induced TLR3 signaling, primary screen, cell-based, poly I:C stimulus, luciferase, 10K MLSCN set (AID 602277); details: HEK293-TLR3 RL24 IRF3 luciferase reporter, at 10 µM, stronger effect = higher value

Alpha-2C adrenergic receptor (Homo sapiens), sequence (P18825 whole entry, looked up): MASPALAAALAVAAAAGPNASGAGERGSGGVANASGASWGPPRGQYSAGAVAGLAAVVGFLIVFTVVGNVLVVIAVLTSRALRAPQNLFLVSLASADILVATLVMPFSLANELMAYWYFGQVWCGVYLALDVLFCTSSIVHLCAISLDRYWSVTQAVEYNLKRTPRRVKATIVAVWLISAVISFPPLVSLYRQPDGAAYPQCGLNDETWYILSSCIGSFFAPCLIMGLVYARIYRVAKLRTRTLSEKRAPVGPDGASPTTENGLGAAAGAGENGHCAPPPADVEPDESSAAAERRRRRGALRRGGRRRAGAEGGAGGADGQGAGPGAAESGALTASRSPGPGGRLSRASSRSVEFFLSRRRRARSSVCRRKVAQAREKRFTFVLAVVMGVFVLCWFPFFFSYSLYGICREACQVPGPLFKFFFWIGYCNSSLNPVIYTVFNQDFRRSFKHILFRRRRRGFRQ
Voltage-gated potassium channel subunit beta-2 (Rattus norvegicus), sequence (P62483 whole entry, looked up): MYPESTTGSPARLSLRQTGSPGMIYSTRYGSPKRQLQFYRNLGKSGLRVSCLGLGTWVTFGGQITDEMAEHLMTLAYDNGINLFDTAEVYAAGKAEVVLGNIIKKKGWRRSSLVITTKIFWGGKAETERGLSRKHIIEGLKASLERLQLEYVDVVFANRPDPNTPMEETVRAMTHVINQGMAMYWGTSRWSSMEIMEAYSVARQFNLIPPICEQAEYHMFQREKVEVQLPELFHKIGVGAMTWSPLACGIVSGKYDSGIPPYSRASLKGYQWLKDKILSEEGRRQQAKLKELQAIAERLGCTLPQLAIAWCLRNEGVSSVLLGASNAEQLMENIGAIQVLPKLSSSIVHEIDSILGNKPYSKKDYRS

Structure (SMILES)	cell count [1]	inhibition [1]	inhibition of aggregation [2]	nuclei count [2]	inhibition [3]	nuclei count [3]	fluorescence slope [4]	NADPH fluorescence slope [5]	slope [6]	inhibition [7]	inhibition [8]
CC(=O)NC(CCS(C)(=O)=O)C(=O)Nc1cc(C)on1 (stereo not drawn)	676	-2.9% (inactive)	26.2% (inactive)	62.5%	-36.9% (inactive)	114%	-0.533 (inactive)	2.6e-05 (inactive)	0.00682 (inactive)	25.9% (inactive)	7.35% (inactive)
CC(c1ccco1)N(Cc1ccco1)C(=O)Nc1ccccc1 (stereo not drawn)	511	1% (inactive)	13.9% (inactive)	90.3%	-45.1% (inactive)	97.5%	-0.574 (inactive)	5.2e-05 (inactive)	0.00511 (inactive)	-3.9% (inactive)	-21.4% (inactive)
O=C(C1CCCO1)N1CCN(Cc2nc3ccccc3c(=O)[nH]2)CC1 (stereo not drawn)	583	6.8% (inactive)	14% (inactive)	125%	-6.3% (inactive)	104%	-0.421 (inactive)	2.2e-05 (inactive)	0.00673 (inactive)	0.729% (inactive)	31% (inactive)
O=C1C2CC=C(Cl)CC2C(=O)N1c1ncn[nH]1 (stereo not drawn)	329	5.5% (inactive)	7.6% (inactive)	98.3%	-62.1% (inactive)	113%	-0.483 (inactive)	-5.8e-05 (inactive)	0.00499 (inactive)	12.6% (inactive)	14% (inactive)
Cn1c(/C=N/n2cnnc2)nc2ccccc21	448	3.5% (inactive)	-4.4% (inactive)	114%	-12.1% (inactive)	123%	-0.0404 (active)	-7e-06 (inactive)	0.00495 (inactive)	6.17% (inactive)	35.3% (inactive)
O=C(c1ccccc1-c1nc(-c2ccccc2)no1)N1CCCC1	600	-8.6% (inactive)	0.7% (inactive)	90.5%	51% (inactive)	85.6%	-0.534 (inactive)	-2.8e-05 (inactive)	0.00572 (inactive)	-20.5% (inactive)	-38.1% (inactive)
O=S(=O)(NCC1CCCO1)c1cc(Cl)ccc1Br (stereo not drawn)	426	-0.2% (inactive)	7.4% (inactive)	108%	-4.9% (inactive)	117%	-0.506 (inactive)	7.7e-05 (inactive)	0.00336 (inactive)	-13.6% (inactive)	-30.7% (inactive)
O=C(c1ccco1)N1CCN(C2=NS(=O)(=O)c3ccccc32)CC1	596	-18.6% (inactive)	-11.3% (inactive)	105%	-3% (inactive)	104%	-0.463 (inactive)	-1.3e-05 (inactive)	0.00424 (inactive)	4.61% (inactive)	31.2% (inactive)
COc1cccc(Oc2cnc(N)nc2-c2ccc(OC)cc2O)c1	664	-8.2% (inactive)	5.1% (inactive)	112%	-111% (inactive)	87.8%	-0.427 (inactive)	-5.9e-05 (inactive)	0.00372 (inactive)	23.8% (inactive)	38% (inactive)
COC(=O)CN1C(=O)CC(C)(C)S(=O)c2ccccc21 (stereo not drawn)	769	-9.2% (inactive)	13.9% (inactive)	82.6%	-44% (inactive)	98.5%	-0.574 (inactive)	-5.2e-05 (inactive)	0.00765 (inactive)	4.76% (inactive)	22.2% (inactive)
COC(=O)CSc1nnc(-c2ccncc2)o1	366	-6.8% (inactive)	-4.1% (inactive)	94.2%	-16.8% (inactive)	106%	-0.46 (inactive)	-4.6e-05 (inactive)	0.00309 (inactive)	6.97% (inactive)	32.3% (inactive)
CC(C)Cc1nc(S(=O)(=O)c2ccc(Cl)cc2)c(N2CCOCC2)o1	570	-12.7% (inactive)	-12.7% (inactive)	119%	-14.6% (inactive)	105%	-0.612 (inactive)	-4.1e-05 (inactive)	0.00543 (inactive)	13.7% (inactive)	12.7% (inactive)
Cc1ccc(-c2nn3c(C)nnc3s2)cc1N	385	7.5% (inactive)	9.7% (inactive)	82%	4.3% (inactive)	114%	-0.405 (inactive)	-3e-05 (inactive)	0.00541 (inactive)	-7.7% (inactive)	-47.2% (inactive)
Cc1c(C)n(C)c2ccc(C(=O)NCc3cccs3)cc12	461	-9.2% (inactive)	19.4% (inactive)	83.8%	11.8% (inactive)	93.5%	-0.505 (inactive)	-3e-05 (inactive)	0.00486 (inactive)	-5.31% (inactive)	-32.8% (inactive)
COc1ccccc1Nc1nc2ccccc2[nH]1	654	4.7% (inactive)	4.6% (inactive)	94.6%	-12.4% (inactive)	96.8%	-0.427 (inactive)	-3.7e-06 (inactive)	0.00559 (inactive)	-19.5% (inactive)	-54.9% (inactive)
COc1ccc2c(c1)C(C)=CC(C)(C)N2C(=O)C(C)N1C(=O)c2ccccc2C1=O (stereo not drawn)	637	4.5% (inactive)	7.1% (inactive)	108%	21.2% (inactive)	118%	-0.612 (inactive)	-1.8e-05 (inactive)	0.00489 (inactive)	5.4% (inactive)	5.89% (inactive)
O=C(COC(=O)c1cnccn1)c1ccc(OC(=O)c2ccccc2)cc1	214	-7.5% (inactive)	21.7% (inactive)	95.2%	-170% (inactive)	132%	-0.359 (inactive)	-6.1e-05 (inactive)	0.00809 (inactive)	18.9% (inactive)	35.6% (inactive)
Cc1nc2ccc(N3C(=O)CCC3=O)cc2[nH]1	282	-8% (inactive)	9.2% (inactive)	92.3%	-42.2% (inactive)	113%	-0.553 (inactive)	5.4e-06 (inactive)	0.00593 (inactive)	6.8% (inactive)	15.6% (inactive)
CCCCP(=O)(CCCC)Cc1ccccc1O	363	-1.6% (inactive)	0.1% (inactive)	91.9%	-39.4% (inactive)	97.4%	-0.474 (inactive)	-0.000131 (inactive)	0.00605 (inactive)	-4.65% (inactive)	9.82% (inactive)
c1ccc(CNc2c3c(nc4ncnn24)CCCC3)nc1	912	2.1% (inactive)	-30.3% (inactive)	102%	-39.1% (inactive)	111%	-0.542 (inactive)	-9.4e-06 (inactive)	0.00501 (inactive)	15.7% (inactive)	13.9% (inactive)
Nn1cnnc1SCC(=O)Nc1ccc2c(c1)OCCO2	553	7.2% (inactive)	-23.3% (inactive)	96%	-74.7% (inactive)	208%	-0.351 (inactive)	-8.3e-06 (inactive)	0.00546 (inactive)	1.38% (inactive)	-17% (inactive)
COC(=O)CSc1nnc(-c2cccs2)n1-c1ccc(Cl)cc1	347	12.8% (inactive)	10.2% (inactive)	106%	-50.2% (inactive)	119%	-0.482 (inactive)	-1.6e-05 (inactive)	0.00413 (inactive)	17% (inactive)	15.7% (inactive)
O=C(NCc1cccs1)C1CC(=O)N(c2ccccc2)C1 (stereo not drawn)	345	-0.5% (inactive)	11.8% (inactive)	98.2%	-28.7% (inactive)	84%	-0.625 (inactive)	3.2e-06 (inactive)	0.00459 (inactive)	2.75% (inactive)	4.93% (inactive)
Cc1nc2ccc(S(=O)(=O)NCC(=O)N3CCCCC3)cc2s1	277	-3% (inactive)	11.4% (inactive)	79.6%	27.3% (inactive)	94.4%	-0.488 (inactive)	-4.1e-05 (inactive)	0.00708 (inactive)	-10.6% (inactive)	-1.82% (inactive)
Cc1cc(N2CCC3(CC2)OCCO3)n2nc(C)c(-c3ccc(Cl)cc3)c2n1	495	-19.7% (inactive)	-48.2% (inactive)	61.2%	-11.4% (inactive)	94.7%	-0.544 (inactive)	7.5e-07 (inactive)	0.00741 (inactive)	12.3% (inactive)	12.1% (inactive)
Cc1ccc(C2C(C(=O)c3sc(C)nc3C)=C(O)C(=O)N2CCN(C)C)o1 (stereo not drawn)	387	-7.6% (inactive)	-12.7% (inactive)	107%	-161% (inactive)	127%	-0.351 (inactive)	-4.5e-05 (inactive)	0.00504 (inactive)	7.21% (inactive)	6.57% (inactive)
NC(=O)c1cccc(S(=O)(=O)N2CCCCC2)c1	417	3% (inactive)	15.9% (inactive)	105%	47.1% (inactive)	87.4%	-0.473 (inactive)	-4.7e-05 (inactive)	0.006 (inactive)	4.76% (inactive)	31.6% (inactive)
CCOc1ccc2nc(SCC(=O)N3CCCCCC3)c(C#N)cc2c1	611	9.1% (inactive)	-7.9% (inactive)	98.1%	-95.4% (inactive)	150%	-0.584 (inactive)	-3.2e-05 (inactive)	0.00304 (inactive)	-1.31% (inactive)	-24.8% (inactive)

— PubChem BioAssay
